Rows were chosen to be rich in hits. Some 6% of all compounds tested hit in one or more screens of this group.
D3 ag – activates the human D3 dopamine receptor; P35462; D3R DiscoveRx beta-arrestin cells, luminescence, 90 min; max activation, %; actives 0.58% (n = 410,000); AID 652048; in the data active means max activation above about 30%; further: 0% is about no effect
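Cells at 1500/well, incubated overnight, then treated with pinned compounds (dopamine as control) for 90 min at 37 degrees C. DiscoveRx reagent added for 30 - 60 minutes at room temperature; luminescence read.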
D1 agonist – human D1 receptor agonism | activation, % at 2 µM | actives 1% (n = 360,000) | P21728 | HEK293 T-REx D1 cells, calcium flux, agonist mode; in the data active means activation above about 30%; further: 0% is about no effect
Target sequence (P21728 whole entry, looked up): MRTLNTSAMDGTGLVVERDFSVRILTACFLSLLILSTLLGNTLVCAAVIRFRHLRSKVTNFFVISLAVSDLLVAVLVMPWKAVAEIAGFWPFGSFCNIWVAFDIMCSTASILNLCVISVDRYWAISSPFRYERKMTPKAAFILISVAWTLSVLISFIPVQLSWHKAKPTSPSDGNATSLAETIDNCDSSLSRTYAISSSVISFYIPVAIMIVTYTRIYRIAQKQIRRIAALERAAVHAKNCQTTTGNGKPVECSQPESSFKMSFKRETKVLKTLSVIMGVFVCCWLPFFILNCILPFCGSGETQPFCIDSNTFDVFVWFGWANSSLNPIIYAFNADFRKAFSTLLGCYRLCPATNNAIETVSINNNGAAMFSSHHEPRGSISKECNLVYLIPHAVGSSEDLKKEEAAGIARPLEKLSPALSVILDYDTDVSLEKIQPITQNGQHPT
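Agonism was scored from calcium flux recorded over 180 s (1 read/s) after pintool compound addition, following a 10-cycle baseline. Cells were inducible force-coupled HEK293 TREx D1, plated overnight at 30 C and loaded with no-wash calcium dye.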
D1 PAM – enhances dopamine response at the human D1 receptor | HEK293 TREx D1 cells, calcium flux, dopamine EC20 potentiation | P21728 | actives 0.036% (n = 360,000) | potentiation, % at 10 µM; in the data active means potentiation above about 30%; further: 0% is about no effect
D3 antag – blocks the human D3 dopamine receptor | D3R cells, DiscoveRx beta-arrestin luminescence, antagonist mode; hits give low values | max response, negative = inhibition, % | actives 2.5% (n = 360,000); in the data active means max response below about -50%; further: on the % scale 0 is the no-effect control and ±100 the full control effect
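Cells plated overnight at 1500 cells/well, then exposed to library compounds with dopamine controls for 90 minutes at 37 degrees C. DiscoveRx reagent added for 30–60 minutes at room temperature; luminescence read, quantitative HTS format.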
D1 antagonist – blocks dopamine activation of the human D1 receptor | activity change, negative = inhibition, % at 10 µM | HEK293 TREx D1 cells, calcium flux, dopamine EC80; hits give low values | P21728 | actives 3.2% (n = 360,000); in the data active means activity change below about -30%; further: on the % scale 0 is the no-effect control and ±100 the full control effect
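Inducible Hek293 Trex D1 cells (tetracycline, overnight, 30 C). Calcium dye 30–90 min RT. Antagonist mode: EC80 dopamine added after 180 s compound read.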
Starred values were filed as active, the others as inactive; / = no result given.

SMILES | D3 ag | D1 agonist | D1 PAM | D3 antag | D1 antagonist
Cc1ccc(C)c(N2CCN(C(=O)CN3C(=O)COc4ccc(S(=O)(=O)N5CCCC5)cc43)CC2)c1 | -4 | -1 | 4 | / | 10
Cc1ccc(-c2nc(Nc3ccc(O)cc3)c3ccccc3n2)cc1 | 1 | 0 | -6 | 0 | -23
CCC1CN(C(=O)Nc2cc(Cl)c(OC)cc2OC)c2ccccc2O1 (stereo not drawn) | 0 | 3 | 3 | / | -25
Cc1ccccc1NC(=O)Cn1c(SCC(=O)Nc2ccc(F)cc2)nc2ccccc21 | 14 | 1 | 0 | / | -80*
Cc1nc(Nc2ccc(Cl)cc2)c2nnn(Cc3ccccc3)c2n1 | 1 | 3 | -1 | 6 | 36
Cc1ccc(-c2nc(C(Cl)Cl)c3ccccc3n2)cc1 | -17 | 4 | 1 | -60* | 18
Cc1ccc(NC(=O)Cn2c(=O)n(CCC(=O)NCc3ccccc3Cl)c(=O)c3ccccc32)cc1 | -13 | 4 | 0 | / | 3
CCc1ccc2nc(N=C(N)N)nc(C)c2c1 | 3 | 3 | 0 | 11 | -16
N#C/C(=C\c1ccc[nH]1)S(=O)(=O)c1ccccc1 | 1 | 20 | -2 | 9 | -32*
CC(C)NC(=NCc1ccc(Cl)cc1Cl)Nc1ccccc1 | -11 | 46* | -5 | -19 | -12
O=C1c2ccccc2S(=O)(=O)N1Cc1cc(=O)n2ccsc2n1 | -5 | 5 | -6 | -76* | -15
CCOC(=O)N1C(=O)[C@@](c2ccc(Cl)cc2)(C(C)C)N1C(=O)OCC | -25 | 3 | -1 | -51* | -13
O=C(COC(=O)COc1cccc(F)c1)NCCC1=CCCCC1 | 16 | 0 | -4 | -18 | -32*
Cc1cc2c(s1)c1cnn(Cc3ccccc3F)c(=O)c1n2C(C)C | / | 8 | 6 | / | 14
CCC(C)NC(=O)CSc1nc2cc(S(=O)(=O)N3CCOCC3)ccc2n1CC (stereo not drawn) | 2 | -1 | 1 | 29 | -32*
Cc1cccc(CCn2c(=O)c3ccccc3n(Cc3ccccc3C)c2=O)c1 | 0 | 1 | -2 | / | 3
CCOc1cc(N2CCOCC2)c(OCC)cc1NC(=O)C1CCCC1 | 0 | 5 | -4 | 26 | 9
O=S(=O)(c1ccc2c(c1)OCCO2)N1CCN(S(=O)(=O)c2ccc(F)cc2F)CC1 | / | 3 | -4 | / | 8
COC(=O)c1ccccc1NC(=O)CN1CCN(Cc2ccccc2)CC1 | -13 | 3 | -1 | -1 | -17
CCOC(=O)CCn1c(=O)c2cccn2c2cccnc21 | 3 | 3 | -3 | / | 3
Cc1cc(C)c(C#N)c(SCCS(=O)(=O)Cc2ccccc2)n1 | -11 | 10 | -3 | -84* | -8
CSCCC(c1nnnn1C1CCCC1)N1CCN(C/C=C/c2ccccc2)CC1 (stereo not drawn) | -18 | / | / | -78* | /
CN(C)CCNc1oc(-c2ccccc2Cl)nc1S(=O)(=O)c1ccccc1 | -15 | 6 | 0 | -1 | 20
COc1ccc(NC(=O)Nc2nnc(N3CCCCCC3)s2)c(OC)c1 | -2 | -1 | 2 | / | -5
Cc1ccc(OCCN2CCN(C(=O)CCC(=O)Nc3nnc(C)s3)CC2)cc1 | 37* | 2 | -4 | -3 | 2
SMILES | D3 ag | D1 agonist | D1 PAM | D3 antag | D1 antagonist
CCCCC(=O)N(C)c1c(CC)nc2c(OCC=C(C)C)cccn12 | -14 | / | / | 0 | /
CCOC1CCCc2oc(-c3ccc(OC)cc3)c(C(=O)NCCCCO)c21 (stereo not drawn) | -1 | / | / | 3 | /
COc1ccc(C2(CCN=Cc3ccc(N(C)C)cc3)CCOC(C)(C)C2)cc1 (stereo not drawn) | -1 | 2 | -2 | 4 | -78*
CCC1(c2ccc(OC)cc2)NC(=O)N(CC(=O)c2ccc3c(c2)OCCO3)C1=O (stereo not drawn) | 2 | 32* | -2 | 4 | 35
CCOC(=O)N1CCC(NCCNC(=O)c2ccc(F)c(F)c2)CC1 | -70 | 1 | -3 | -99* | /
COc1ccc(Nc2nc(N3CCCCC3)nc(N3CCCCC3)n2)c(OC)c1 | -16 | -1 | 10 | 27 | 6
COc1cccc(N2CCN(Cc3ccsc3)CC2)c1 | -10 | 0 | -7 | -71* | 16
CCOC(=O)C(=C1Nc2ccccc2N1)n1c(-c2cccnc2)nc2ccccc21 | -12 | / | / | -65* | /
